Laboratory results: ChEMBL document CHEMBL1157539, “Thousands of chemical starting points for antimalarial lead identification” (Nature, 2010)

Assays:
Assay type in all cases: functional
Plasmodium falciparum [1] = assay: GSK_TCMDC: Inhibition of Plasmodium falciparum 3D7 in whole red blood cells, using parasite LDH activity as an index of growth. Test compounds present at 2uM
Plasmodium falciparum [2] = assay: GSK_TCMDC: Inhibition of Plasmodium falciparum Dd2 in whole red blood cells, using parasite LDH activity as an index of growth. Test compounds present at 2uM
HepG2 = assay: GSK_TCMDC: Percent inhibition of human HepG2 cell line. Test compounds present at 10uM.

Row | SMILES | Inhibition (Plasmodium falciparum [1]) [%] | Inhibition (Plasmodium falciparum [2]) [%] | Inhibition (HepG2) [%]
1 | CN(C)CCN1CCN(CCCN2c3ccccc3Sc3ccc(C(F)(F)F)cc32)CC1.Cl | 99 | 61 | 98
2 | CCN1C(c2ccc(Cl)cc2)C(CNCc2ccccc2O)CC1(C)CO (stereo not given) | 99 | 99 | 47
3 | CC1CN(c2cnn(Cc3ccc(NC(=O)Nc4ccc(F)cc4[N+](=O)[O-])cc3)c(=O)c2Cl)CC(C)N1.O=C(O)C(F)(F)F (stereo not given) | 89 | 10 | 4
4 | Br.CC1(C)NC(N)=NC(=N)N1OCCCOc1cccc(Cl)c1 | 95 | 95 | 65
5 | O=C(/C=C/c1ccc(Cl)c(Cl)c1)NCCCCCN1CCC(NC(=O)c2ccc([N+](=O)[O-])cc2)CC1 | 100 | 6 | 36
6 | CCc1cc2c(cc1OCCN(C)C)N(C(=O)Nc1ccc(-c3ccncc3)c(Cl)c1)CC2 | 95 | 7 | 18
7 | Cc1cccc(Nc2nc(N[C@@H]3CCCNC3)nc3cc[nH]c(=O)c23)c1.O=C(O)C(F)(F)F | 99 | 98 | 55
8 | CCN(CCCN1CCCC1)c1cc(C)nc(Nc2ccc(Cl)cc2)n1.O=C(O)C(=O)O | 100 | 12 | 5
9 | NC(=O)c1cccc(-n2ccc3cc(CNC4Cc5ccccc5C4)ccc32)c1.O=C(O)C(F)(F)F | 88 | 7 | 17
10 | CC(C)C[C@H]1c2[nH]c3ccc(Cl)cc3c2CCN1C(=O)CCc1ccccc1 | 95 | 81 | 0
11 | COc1ccccc1N1CCN(CCCCNC(=O)c2ccc(NC(=O)c3ccc(OC(F)(F)F)cc3)cc2)CC1.Cl | 100 | 39 | 29
12 | CCc1cc2c3c(N)nc(N)nc3ccc2n1C(C)CC (stereo not given) | 100 | 99 | 73
13 | COc1cccc(CC(=O)N2CCC(n3c(C)nc4ccc(C)cc43)CC2)c1 | 100 | 99 | 1
14 | COc1ccc(COc2c(OC)cc(Cc3cnc(N)nc3N)cc2OC)cc1 | 90 | 23 | 5
15 | O=C(Nc1ccc(Oc2ccccc2)cc1)N(Cc1ccc(-c2ccc(CN3CCNCC3)cc2)cc1)C1CCN(Cc2ccccc2)CC1.O=C(O)C(F)(F)F | 100 | 73 | 31
16 | CCCCCn1c(Sc2ccc(C#N)c([N+](=O)[O-])c2)nnc1-c1cc(OC)cc(OC)c1 | 93 | 24 | 17
17 | COc1cc(CN2CCC(N3CCc4cc(NC(=O)c5cc(C)on5)ccc43)C2)ccc1F (stereo not given) | 91 | 96 | 1
18 | COc1ccc(C2CCN(CCCCNC(=O)c3ccc(NC(=O)c4ccc(Cl)cc4)cc3)CC2)cc1Cl | 97 | 75 | 28
19 | O=C(Cc1c[nH]cn1)Nc1cccc(-c2cccc(-c3nc4cc(F)ccc4[nH]3)c2)c1 | 100 | 97 | 21
20 | CCCCOc1cc2ncc(C(=O)OCC)c(O)c2cc1OCCCC | 97 | 96 | 0

Row | SMILES | Inhibition (Plasmodium falciparum [1]) [%] | Inhibition (Plasmodium falciparum [2]) [%] | Inhibition (HepG2) [%]
21 | CCOc1ccc(C2CCN(CCCCNC(=O)c3ccc(NC(=O)c4ccc(Cl)cc4)cc3)CC2)c(Cl)c1 | 100 | 96 | 32
22 | O=C(/C=C/c1ccc(Cl)c(Cl)c1)NCCCCCN1CCC(NC(=S)Nc2ccc(Cl)c(Cl)c2)CC1 | 99 | 65 | 29
23 | Cc1cccc(C(=O)Nc2ccnc(N3CCC(N(C)Cc4ccc(C#N)cc4)CC3)c2)c1.O=C(O)C(F)(F)F | 94 | 6 | 12
24 | Cc1ccc(CON2C(=N)N=C(N)NC2(C)C)cc1C.Cl | 92 | 88 | 64
25 | O=C(Nc1ccccc1)Nc1cccc(-c2nn3c(OCC4CCCCN4)cccc3c2-c2ccncc2)c1 (stereo not given) | 97 | 82 | 9
26 | CCC1N=C(N)N=C(N)N1OCc1ccc(Cl)c(Cl)c1 (stereo not given) | 93 | 90 | 54
27 | Cn1nccc1C(=O)NCCNCc1cccc(-c2csc(-c3nc4ccccc4[nH]3)c2)c1.O=C(O)C(F)(F)F | 100 | 2 | 30
28 | CN1CCCC1CCNCc1cccc(-c2cnc(N(C)C3CCCCC3)nc2)c1 (stereo not given) | 99 | 95 | 98
29 | CCc1c[nH]c2c(N3CCCCS3(=O)=O)cc(C(=O)N[C@@H](Cc3ccccc3)[C@H](O)CNCc3cccc(OC)c3)cc12.O=CO | 86 | 91 | 0
30 | COc1ccc2ncc(F)c(CCN3C4CCC3CC(NCc3cc5c(cn3)OCS5)C4)c2n1.Cl (stereo not given) | 95 | 48 | 15
31 | N#Cc1ccc(/C=C/C(=O)NCCCCCN2CCN(C(=O)Nc3ccc(Cl)c(C(F)(F)F)c3)CC2)cc1 | 94 | 0 | 42
32 | O=C(Nc1cccc(OC2CCN(Cc3ccc(F)cc3)CC2)c1)c1ccc(C(F)(F)F)cc1.O=C(O)C(F)(F)F | 94 | 6 | 28
33 | Cc1ccc(NS(=O)(=O)c2cccs2)cc1-c1cccc(C(=O)Nc2ccc(F)cc2)c1 | 99 | 100 | 38
34 | CO/C(=C\C=C\c1cc2cc(Cl)c(Cl)cc2[nH]1)C(=O)NCCCNCCN(C)c1ccccc1 | 100 | 55 | 33
35 | O=C(Nc1ccccc1F)N(CCCn1ccnc1)Cc1csc(-c2ccc(CNCc3ccccc3)cc2)n1.O=C(O)C(F)(F)F | 93 | 26 | 24
36 | CC(C)c1ccc(NC(=O)c2ccc(CN3CCCN(Cc4cccc(O)c4)CC3)cc2)cc1.O=C(O)C(F)(F)F | 100 | 58 | 51
37 | O=C(Nc1ccc(Cl)cc1)Nc1ccc2nonc2c1 | 94 | 77 | 0
38 | COc1cc2nc(NCCc3ccccc3)nc(NCc3ccc(C#N)cc3)c2cc1OC | 100 | 100 | 52
39 | Cc1ccc(C(=O)Nc2cccc([N+](=O)[O-])c2)cc1S(=O)(=O)N1CC(C)CC(C)C1 (stereo not given) | 100 | 42 | 24
40 | CC(C)(C)c1nn(-c2ccccc2)c2[nH]c(=O)c(CNCc3ccc4c(c3)OCO4)cc12 | 92 | 32 | 1

Row | SMILES | Inhibition (Plasmodium falciparum [1]) [%] | Inhibition (Plasmodium falciparum [2]) [%] | Inhibition (HepG2) [%]
41 | NCC1CCCN1Cc1ccc(-c2ccc(-c3nc4ccccc4[nH]3)s2)cc1.O=C(O)C(F)(F)F (stereo not given) | 98 | 97 | 17
42 | CC(C)CNCc1ccc(-c2ccc(CN(C(=O)NCCc3ccccc3)C3CCN(Cc4ccccc4)CC3)cc2)cc1.O=C(O)C(F)(F)F | 98 | 62 | 37
43 | CC1CCN(CCNC(=O)c2ccc3c(=O)n(Cc4ccc(Cl)cc4)c(=S)[nH]c3c2)CC1 | 100 | 75 | 6
44 | CCCCCN1CCCC(NS(=O)(=O)c2ccc(C(=O)Nc3cccc(C(F)(F)F)c3)cc2)C1.O=C(O)C(F)(F)F (stereo not given) | 97 | 3 | 30
45 | COc1ccc(CNCCCCCCNCCc2ccc(Cl)cc2)cc1OC.Cl | 96 | 0 | 21
46 | CNC(=O)c1cc(F)c(F)cc1Nc1nc(Nc2cccc(CS(C)(=O)=O)c2)ncc1Cl.O=CO | 91 | 90 | 52
47 | Cc1nnc(N2C(=N)SC(=Cc3ccc(-c4ccc(OC(F)(F)F)cc4)o3)C2=O)s1 | 85 | 58 | 37
48 | Cc1nc2nc(N)nc(N)c2c(C)c1Cc1ccccc1Br.Cl | 92 | 2 | 65
49 | CC(C)C1C(=O)N(S(C)(=O)=O)C2CCN(C(=O)c3ccc(CN4CCCCC4)c([N+](=O)[O-])c3)C12.Cl (stereo not given) | 100 | 100 | 10
50 | Cc1ccc2c(=O)n(C)c(=O)n(C)c2n1 | 98 | 0 | 15
51 | O=C(Nc1ccc(F)c(F)c1)c1ccc(CN2CCCN(Cc3cccc(O)c3)CC2)cc1.O=C(O)C(F)(F)F | 92 | 57 | 43
52 | Cc1cccc(CNc2nc(C)cc(N[C@@H](CC(C)C)C(=O)NCc3cccc(F)c3)n2)c1.O=C(O)C(F)(F)F | 91 | 32 | 13
53 | N#Cc1cccc(NC(=O)Nc2cccc(-c3cccc(-c4nc5ccccc5[nH]4)c3)c2)c1 | 100 | 96 | 46
54 | CNCCNCc1ccc(-c2ccc(-c3nc4cccc(C)c4[nH]3)s2)cc1.O=C(O)C(F)(F)F | 97 | 26 | 16
55 | Cl.N#Cc1ccc2c(c1)CCN(CCC1CCC(NC(=O)/C=C/c3c[nH]c4c(Br)cccc34)CC1)CC2 (stereo not given) | 100 | 65 | 32
56 | CN(C)CCN(Cc1ccccc1-c1ccc(CNCCc2ccccc2)cc1)C(=O)NC1CCCCC1.O=C(O)C(F)(F)F | 88 | 89 | 98
57 | O=C(Nc1cc(C(F)(F)F)ccc1Cl)c1ccc(Cn2cc(Br)cn2)cc1 | 91 | 67 | 24
58 | Br.Oc1ccc(CCNCCCCCCNCCCc2ccc(Cl)cc2)cc1O | 87 | 3 | 13
59 | Cc1c[nH]c(-c2cccc(C(=O)NC3CCC(CCN4CCc5ccc(C#N)cc5CC4)CC3)c2)n1.Cl (stereo not given) | 100 | 69 | 23
60 | COc1ccc(-c2cccc(NC(=O)c3ccc(C#N)cc3)c2)cc1CN1CCCN(C)CC1.O=C(O)C(F)(F)F | 100 | 89 | 22
